Drawing on PubChem BioAssay (Tox21), this text covers Potency and max response for 24 compounds.

Inconclusive results are not listed. Values without a mark were called inactive. The source made the active and inactive calls. The call rests on the fitted dose curve; in most records, active means well fitted curve in the direction sought with a large enough effect in the repeat runs; inconclusive means weak or mixed curves; inactive means no such curve, though single readings can be large; an effect the other way counts as inactive or inconclusive.

Test [1] in a line: qHTS RealTime-Glo MT Cell Viability Assay in HepG2 cells - 40 hour (AID 1224870). Further: nearly all actives have a fitted effect of over 50% in size. Put shortly: (§1)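 HepG2 cells mixed with RealTime-Glo MT reagents (NanoLuc plus cell-permeant prosubstrate) were seeded at 600 cells/well, incubated 5 h at 37 C/5% CO2, then pinned with compounds in DMSO; nonlytic luminescence tracked viability during 40 h treatment.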
For orientation: Quantitative high-throughput screening tests each substance at several concentrations.

Test [2] can be described thus: A CellTox Green Cytotoxicity Assay to monitor cytotoxicity in HEK293 cells - 40 hour (AID 1224871). Further: nearly all actives have a fitted effect of over 45% in size. Further: potency means the concentration at half of the fitted maximal effect. Put shortly: (§2)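 Cytotoxicity was tracked continuously in HEK293 cells by a DNA-binding dye excluded from viable cells. Compounds were transferred in DMSO 5 h after seeding; fluorescence was recorded at intervals up to 40 h.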
The nature of test [3]: qHTS RealTime-Glo MT Cell Viability Assay in HEK293 cells - 16 hour (AID 1224872). Further: nearly all actives have a fitted effect of over 50% in size. Further: potency means the concentration at half of the fitted maximal effect. Put shortly: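 Reads taken at 0, 8, 16, 24, 32 and 40 h from the same wells. HEK293 cells (600/well) carried RealTime-Glo reagents from seeding, with compound added after a 5 h settle at 37 C.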
Test [4] in a line: qHTS RealTime-Glo MT Cell Viability Assay in HepG2 cells - 8 hour (AID 1224873). Further: nearly all actives have a fitted effect of over 55% in size. A digest of the protocol: as §1
Test [5] can be described thus: qHTS RealTime-Glo MT Cell Viability Assay in HEK293 cells - 40 hour (AID 1224874). Further: nearly all actives have a fitted effect of over 50% in size. Further: potency means the concentration at half of the fitted maximal effect. The note with it: RealTime-Glo luminescence; max response: hits give low values. Put shortly:
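Nonlytic bioluminescent viability monitoring. HEK293 at 600 cells/well with reagent; 5 h settle; compound transfer by pintool; plates held at 37 C and read at set time points.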

Test [6] in a line: A CellTox Green Cytotoxicity Assay to monitor cytotoxicity in HEK293 cells - 24 hour (AID 1224875). Further: nearly all actives have a fitted effect of over 45% in size. Further: potency means the concentration at half of the fitted maximal effect. Put shortly:
as §2

Test [7] in a line: A CellTox Green Cytotoxicity Assay to monitor cytotoxicity in HepG2 cells - 16 hour (AID 1224876). Further: nearly all actives have a fitted effect of over 45% in size. Put shortly: (§3)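 Real-time, homogeneous cytotoxicity readout: dead-cell DNA staining by CellTox Green in HepG2 monolayers, fluorescence measured at timed intervals up to 40 h of continuous compound exposure.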
Test [8] in a line: A CellTox Green Cytotoxicity Assay to monitor cytotoxicity in HepG2 cells - 24 hour (AID 1224878). Further: nearly all actives have a fitted effect of over 45% in size. Further: potency means the concentration at half of the fitted maximal effect. Put shortly:
as §3

Test [9] can be described thus: A CellTox Green Cytotoxicity Assay to monitor cytotoxicity in HepG2 cells - 40 hour (AID 1224879). Further: nearly all actives have a fitted effect of over 40% in size. Further: potency means the concentration at half of the fitted maximal effect. Put shortly:
as §3

Test [10] can be described thus: qHTS RealTime-Glo MT Cell Viability Assay in HepG2 cells - 32 hour (AID 1224877). Further: nearly all actives have a fitted effect of over 55% in size. Put shortly:
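HepG2 suspension premixed with RealTime-Glo reagents is plated at 600 cells per well and left 5 h at 37 C/5% CO2. Compounds in DMSO then go in, and bioluminescence reflecting viable cell number is recorded over 40 h.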
On the % scale 0 is the no-effect control and ±100 the full control effect.

`CC(C)(C)NCC(O)COc1cccc2c1C[C@H](O)[C@H](O)C2` (some centres undefined): the Potency entry in test [1], in test [2], in [3], in test [4], in [6] and in test [7] was “inactive” throughout. The Potency result in [8] and in test [9] was “inactive” each time. For the same compound, the max response in [5] is 4.53%.
In the case of `Cc1cccc2sc(N)nc12`, the Potency entry in test [1], in [2], in test [3], in [4], in test [6] and in test [7] was “inactive” throughout. Moreover, the Potency entry in test [10] and in test [9] was “inactive” in each case. Besides, in test [5], the max response was 25.1%.
As for `CN1C(CSCC(F)(F)F)Nc2cc(Cl)c(S(N)(=O)=O)cc2S1(=O)=O` (centres undefined), the Potency entry in test [1], in test [2], in [4], in [6], in test [7] and in test [10] was “inactive” each time. The Potency entry in test [8] and in test [9] was “inactive” in each case. The values for the Potency in test [3] and in test [5] were 19 µM (active) and 21.3 µM (active), respectively.
Consider `C=CC(=O)O`, for which the Potency result in [1], in test [2], in [3], in test [4], in test [6] and in test [10] was “inactive” each time. In test [9], the Potency entry is “inactive”. In addition, in test [5], the max response is -0.787%.
With `COc1ccc(C)cc1`, the Potency result in test [1], in test [2], in test [3], in test [4], in test [6] and in test [7] was “inactive” throughout. Further, the Potency result in [10], in [8] and in test [9] was “inactive” in each case. The max response in test [5] was 9.25%.
Turning to `CCN(CC)CCOc1ccccc1C(=O)CCc1ccccc1`, the Potency result in test [1], in [2], in [4], in test [6], in test [7] and in [10] was “inactive” each time. The Potency result in test [9] is “inactive”. Further, the Potency in [3] and in [5] was 10.7 µM (active) in each case.
For `CC[C@@H](CO)NCCN[C@@H](CC)CO`, the Potency result in test [1], in test [2], in test [3], in test [4], in [6] and in test [10] was “inactive” in each case. Moreover, the max response in test [5] was 5.04%.
On to `Nc1ccc(NC(=O)c2ccc(N)cc2)cc1`, for which the Potency entry in test [1], in test [2], in test [3], in test [4], in test [6] and in test [8] was “inactive” throughout. Further, the Potency entry in test [9] was “inactive”. Moreover, the max response in [5] was -13%.
In the case of `CCOCCC(=O)OCC`, the Potency result in [1], in test [2], in test [3], in test [4], in test [6] and in test [7] was “inactive” throughout. Besides, the Potency entry in [8] and in [9] was “inactive” throughout. Also, the max response in test [5] was 4.01%.
Regarding `CCOC(=O)Oc1ccc(CCNC(=O)[C@H](CCSC)NC(C)=O)cc1OC(=O)OCC`, the Potency entry in [1], in [2], in [3], in test [4], in test [6] and in test [7] was “inactive” throughout. Further, the Potency entry in test [10] and in [9] was “inactive” throughout. Also, the max response in test [5] is 14.4%.
Turning to `Cc1oc(=O)oc1COC(=O)[C@@H]1N2C(=O)[C@@H](NC(=O)[C@H](N)c3ccccc3)[C@H]2SC1(C)C`, the Potency result in [1], in test [2], in [3], in test [4], in test [6] and in [8] was “inactive” throughout. In addition, the max response in test [5] was 6.21%.
For `Cc1ccc2c(c1)CCCN2`, the Potency result in test [1], in test [2], in [3], in test [4], in [7] and in test [10] was “inactive” in each case. For the same compound, the max response in test [5] was 1.39%.
In the case of `NC(=O)CCCCC(N)=O`, the Potency result in test [1], in test [2], in test [3], in test [4], in test [6] and in test [7] was “inactive” throughout. Besides, the Potency entry in [10] and in test [9] was “inactive” each time. For the same compound, the max response in test [5] is 1.27%.
For `CC(C)Cc1ccc(CC(=O)O)cc1`, the Potency result in [1], in test [3], in [4] and in [10] was “inactive” each time. Moreover, the Potency was 15.1 µM (active) in [2], 10.7 µM (active) in test [6], 19 µM (active) in [8] and 21.3 µM (active) in test [9]. In addition, the max response in test [5] is 4.43%.
In the case of `CC(=O)Oc1cccc(O)c1`, the Potency entry in test [1], in [2], in test [3], in [4], in test [6] and in test [7] was “inactive” throughout. Moreover, the Potency result in test [8] and in [9] was “inactive” in each case. For the same compound, the max response in test [5] was -0.489%.
Consider `CCCCCCCCCCCCCCCCCC(=O)OCC(CC)CCCC` (centres undefined), for which the Potency entry in [1], in test [2], in test [3], in test [4], in [6] and in test [7] was “inactive” each time. Also, the Potency result in test [10] and in [9] was “inactive” each time. The max response in test [5] is 2.92%.
`BrC(Br)C(Br)Br`: the Potency entry in test [1], in test [2], in test [3], in test [4], in test [6] and in test [10] was “inactive” throughout. Also, the Potency entry in [8] and in [9] was “inactive” throughout. The max response in test [5] was -12.1%.
Take `Cc1c[nH]c2ccccc12`: the Potency result in [1], in test [2], in [3], in test [4], in [6] and in test [7] was “inactive” throughout. Besides, the Potency result in [8] is “inactive”. The max response in test [5] was 17.2%.
Consider `CCCCCCCCCCCSCC(=O)O`, for which the Potency result in [1], in test [2], in test [3], in test [4], in test [6] and in test [7] was “inactive” throughout. The Potency entry in test [10], in test [8] and in [9] was “inactive” throughout. The max response in [5] is 2.44%.
For `O=C(O)c1cccc(C[C@@H]2COc3ccc(OCc4nc5cc(F)ccc5s4)cc3[C@@H]2O)c1`, the Potency entry in [1], in test [2], in test [3], in [4], in [6] and in [7] was “inactive” each time. In addition, the Potency entry in [10] and in test [9] was “inactive” throughout. The max response in test [5] is 4.74%.
For `CCCCCCOC(=O)CCCCC`, the Potency result in test [1], in test [2], in [3], in test [4], in test [6] and in test [7] was “inactive” in each case. For the same compound, the Potency entry in test [8] and in test [9] was “inactive” throughout. Besides, the max response in [5] is 0.369%.
As for `C1=CCC2CC=CC2C1` (centres undefined), the Potency result in test [1], in test [2], in test [3], in test [4], in test [6] and in test [7] was “inactive” each time. Further, the Potency result in test [8] and in [9] was “inactive” throughout. Further, the max response in test [5] is 16.8%.
Take `CCN(CC)C(=O)N1CCN(C)CC1`: the Potency result in test [1], in test [2], in test [3], in [4], in test [7] and in test [10] was “inactive” throughout. Besides, the Potency entry in [8] is “inactive”. For the same compound, the max response in test [5] is 4.18%.
For `Nc1ccc(N=Nc2ccc(N)cc2)cc1`, the Potency result in test [1], in test [2], in [3], in test [4], in test [6] and in test [7] was “inactive” each time. Moreover, the Potency entry in [10] and in test [9] was “inactive” throughout. Besides, the max response in test [5] was -7.32%.
